Laboratory results taken from PubChem BioAssay.
For some of these results: Measured potencies and affinities stand elsewhere. Calls of active or inactive are those of the source. Unless noted, the rule behind the calls is not given here.

Columns and labels:
[1] = antimalarial activity against Dd2 strain (AID 2302;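 active = growth inhibition above 50% at the single 2 µM test dose, taken to imply half-maximal potency below 2 µM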;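 note: 0% = DMSO untreated growth and 100% = chloroquine plus artemisinin killed control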); conditions: P. falciparum Dd2 in RBCs, LDH growth readout, 72 h; at 2 µM; hits give high values
[2] = human hepatoma cell viability loss – ATP luminescence, cytotoxicity control for P. falciparum antimalarial project, primary screen (AID 2303;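 active = inhibition above 50%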;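 note: 0% = DMSO wells and 100% = digitonin-killed cells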); conditions: HepG2 viability, 24-48 h, at 10 µM, hits give high values
[3] = molecular target: L-lactate dehydrogenase (Plasmodium falciparum (isolate CDC / Honduras)) (UniProt Q27743); test: PfLDH activity inhibition – cell lysate, 3D7 strain, counter-screen for P. falciparum growth inhibition project (AID 2304);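 note: 0% = vehicle and 100% = reference inhibitor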; conditions: P. falciparum 3D7 crude extract, LDH APAD/NBT absorbance; at 2 µM; hits give high values
L-lactate dehydrogenase (Plasmodium falciparum (isolate CDC / Honduras)), sequence (Q27743 whole entry, looked up): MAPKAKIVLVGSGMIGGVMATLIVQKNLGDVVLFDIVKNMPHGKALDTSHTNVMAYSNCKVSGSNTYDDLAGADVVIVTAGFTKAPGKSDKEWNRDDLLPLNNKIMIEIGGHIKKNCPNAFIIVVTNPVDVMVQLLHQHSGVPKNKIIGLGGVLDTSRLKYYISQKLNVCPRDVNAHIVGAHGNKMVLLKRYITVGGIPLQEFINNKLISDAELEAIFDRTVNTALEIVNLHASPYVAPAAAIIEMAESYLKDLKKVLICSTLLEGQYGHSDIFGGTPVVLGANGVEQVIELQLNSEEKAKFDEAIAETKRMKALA

[4] = inhibition of 3D7 malaria parasite growth – strain 3D7 (AID 2306);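 note: 0% = DMSO wells and 100% = chloroquine plus artemisinin control wells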; conditions: P. falciparum 3D7 erythrocytic growth, LDH absorbance, 72 h; at 2 µM; hits give high values
[5] = molecular target: Calcium-dependent protein kinase 1 (Plasmodium falciparum (isolate 3D7)) (UniProt P62344); test: PfCDPK1 kinase inhibitors, biochemical, TCAMS library (AID 1159585; cut-off not given, nearly all actives have IC50 up to about 0.98 µM;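 note: inhibitors leave more ATP so luminescence rises with inhibition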); conditions: recombinant PfCDPK1, Kinase-Glo ATP depletion luminescence
Calcium-dependent protein kinase 1 (Plasmodium falciparum (isolate 3D7)), sequence (P62344 whole entry, looked up): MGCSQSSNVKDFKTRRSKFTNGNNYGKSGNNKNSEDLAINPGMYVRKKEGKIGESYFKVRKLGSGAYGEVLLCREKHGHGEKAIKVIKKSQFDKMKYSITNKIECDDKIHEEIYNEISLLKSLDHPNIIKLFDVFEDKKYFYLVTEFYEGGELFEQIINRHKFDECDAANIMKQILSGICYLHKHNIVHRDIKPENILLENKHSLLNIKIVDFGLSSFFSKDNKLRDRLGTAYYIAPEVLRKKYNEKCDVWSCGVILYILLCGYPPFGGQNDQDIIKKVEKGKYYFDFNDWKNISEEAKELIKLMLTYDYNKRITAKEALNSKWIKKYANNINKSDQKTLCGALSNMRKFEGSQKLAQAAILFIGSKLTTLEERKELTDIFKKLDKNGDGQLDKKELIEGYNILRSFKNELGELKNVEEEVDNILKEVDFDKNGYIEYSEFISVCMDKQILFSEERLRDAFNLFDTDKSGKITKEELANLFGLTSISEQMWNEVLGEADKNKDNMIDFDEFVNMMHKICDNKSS

[6] = molecular target: Plasmodium falciparum protein kinase 6 (PK6, PF3D7_1337100) (UniProt Q8IDW1); test: PfPK6 kinase inhibitors, biochemical, TCAMS library (AID 1159586); conditions: recombinant PfPK6, Kinase-Glo ATP depletion luminescence
Plasmodium falciparum protein kinase 6 (PK6, PF3D7_1337100), sequence (Q8IDW1 1-305): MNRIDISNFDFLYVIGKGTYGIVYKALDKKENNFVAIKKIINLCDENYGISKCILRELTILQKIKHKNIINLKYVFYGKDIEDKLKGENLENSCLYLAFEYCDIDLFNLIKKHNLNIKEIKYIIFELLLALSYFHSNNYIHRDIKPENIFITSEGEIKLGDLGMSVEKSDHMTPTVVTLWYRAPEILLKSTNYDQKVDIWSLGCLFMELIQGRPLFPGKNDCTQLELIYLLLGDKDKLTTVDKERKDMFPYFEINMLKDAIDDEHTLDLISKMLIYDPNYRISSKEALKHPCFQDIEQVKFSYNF

[7] = molecular target: Protein kinase 7 (PK7), Plasmodium falciparum 3D7 (PF3D7_0213400) (UniProt Q7YTF7); test: inhibition of Plasmodium PK7 catalytic activity – biochemical, TCAMS antimalarial set, Kinase-Glo luminescence (AID 1159587); conditions: recombinant PfPK7, Kinase-Glo ATP depletion luminescence
Protein kinase 7 (PK7), Plasmodium falciparum 3D7 (PF3D7_0213400), sequence (Q7YTF7 1-343): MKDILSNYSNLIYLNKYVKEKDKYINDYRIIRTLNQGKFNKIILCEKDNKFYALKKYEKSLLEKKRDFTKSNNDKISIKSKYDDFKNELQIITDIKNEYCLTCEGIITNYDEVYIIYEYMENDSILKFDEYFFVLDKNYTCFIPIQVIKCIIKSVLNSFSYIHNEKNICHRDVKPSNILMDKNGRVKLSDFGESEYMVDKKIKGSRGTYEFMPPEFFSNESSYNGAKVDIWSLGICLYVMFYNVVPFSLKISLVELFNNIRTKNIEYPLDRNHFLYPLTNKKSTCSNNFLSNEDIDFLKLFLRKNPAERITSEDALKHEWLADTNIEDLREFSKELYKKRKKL

[8] = molecular target: Calcium-dependent protein kinase 4 (Plasmodium falciparum (isolate 3D7)) (UniProt Q8IBS5); test: PfCDPK4 kinase inhibitors, biochemical, TCAMS library (AID 1159588; cut-off not given, nearly all actives have IC50 up to about 0.91 µM); conditions: recombinant PfCDPK4, Kinase-Glo ATP depletion luminescence
Calcium-dependent protein kinase 4 (Plasmodium falciparum (isolate 3D7)), sequence (Q8IBS5 whole entry, looked up): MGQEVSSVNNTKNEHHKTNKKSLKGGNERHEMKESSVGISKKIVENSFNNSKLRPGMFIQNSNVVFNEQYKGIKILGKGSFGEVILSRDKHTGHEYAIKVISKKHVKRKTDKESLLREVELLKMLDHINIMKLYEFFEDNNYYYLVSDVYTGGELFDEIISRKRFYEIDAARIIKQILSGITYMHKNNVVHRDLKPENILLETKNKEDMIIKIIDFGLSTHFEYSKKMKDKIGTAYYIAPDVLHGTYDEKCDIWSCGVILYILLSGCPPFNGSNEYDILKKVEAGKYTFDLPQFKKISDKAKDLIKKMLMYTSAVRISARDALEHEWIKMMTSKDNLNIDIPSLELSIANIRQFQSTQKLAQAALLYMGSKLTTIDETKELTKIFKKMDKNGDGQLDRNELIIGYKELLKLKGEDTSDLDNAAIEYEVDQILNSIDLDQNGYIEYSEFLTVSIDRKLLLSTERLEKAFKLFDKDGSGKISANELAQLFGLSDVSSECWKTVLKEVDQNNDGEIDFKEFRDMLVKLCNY

Cc1cccc2[nH]c(-c3cccc(-c4cccc(CNCC5CCCO5)c4)c3)nc12 (stereo not drawn)
inactive: inhibition [2] 26% | inhibition [3] -3% | outcome [5] | outcome [6] | outcome [7] | outcome [8]
active: growth inhibition [1] 99% | growth inhibition [4] 101%

CCNc1cc(C(=O)N[C@@H](Cc2ccccc2)[C@H](O)CN[C@@H]2CCc3ccccc32)cc(N2CCCCS2(=O)=O)c1
active: growth inhibition [1] 97% | growth inhibition [4] 98%
inactive: inhibition [2] -7% | inhibition [3] 4% | outcome [5] | outcome [6] | outcome [7] | outcome [8]

CCCN1CCN(CCCNC(=O)c2cc3c(Cl)nc4ccc(C)cc4c3s2)CC1
inactive: growth inhibition [1] 27% | inhibition [2] 18% | inhibition [3] 0% | outcome [5] | outcome [6] | outcome [7] | outcome [8]
active: growth inhibition [4] 97%

c1cc(CNCCc2ccncc2)cc(-c2ccc(-c3nc4ccccc4[nH]3)cc2)c1
active: growth inhibition [1] 97% | growth inhibition [4] 99%
inactive: inhibition [2] 28% | inhibition [3] 5% | outcome [5] | outcome [6] | outcome [7] | outcome [8]

CCCCCCc1cc2cc(-c3csc(C=Cc4ccccc4)n3)c(=O)oc2cc1O
inactive: inhibition [2] 17% | inhibition [3] 2% | outcome [5] | outcome [6] | outcome [7] | outcome [8]
active: growth inhibition [1] 75% | growth inhibition [4] 96%

COc1cc(C=NNc2nc(Nc3ccccc3)nc(Nc3ccccc3)n2)ccc1OCc1ccccc1[N+](=O)[O-]
inactive: growth inhibition [1] 18% | inhibition [2] 8% | inhibition [3] 3% | outcome [5] | outcome [6] | outcome [7] | outcome [8]
active: growth inhibition [4] 98%

c1cc(CNCCc2ccncc2)cc(-c2csc(-c3nc4ccccc4[nH]3)c2)c1
active: growth inhibition [1] 99% | growth inhibition [4] 100%
inactive: inhibition [2] 16% | inhibition [3] -8% | outcome [5] | outcome [6] | outcome [7] | outcome [8]

CC(C)n1c(CC2CCN(CC3CCN(C(=O)/C=C/c4ccc(Cl)c(Cl)c4)CC3)CC2)nc2ccccc21
active: growth inhibition [4] 101%
inactive: growth inhibition [1] 23% | inhibition [2] 19% | inhibition [3] -3% | outcome [5] | outcome [6] | outcome [7] | outcome [8]

O=C(Nc1ccc(-c2oc(C(=O)NCCc3cccc(Cl)c3)cc2-c2ccncc2)cc1)Nc1cccc(Cl)c1
inactive: inhibition [2] 13% | inhibition [3] -1% | outcome [5] | outcome [6] | outcome [7] | outcome [8]
active: growth inhibition [1] 84% | growth inhibition [4] 99%

COc1ccc2nccc([C@@H](O)CN3CCC(NCc4ccc5c(c4)NC(=O)C(C)S5)CC3)c2c1 (stereo partly drawn)
inactive: inhibition [2] 7% | inhibition [3] 2% | outcome [5] | outcome [6] | outcome [7] | outcome [8]
active: growth inhibition [1] 72% | growth inhibition [4] 99%

O=C(Nc1ccc(-c2nc3ccccc3[nH]2)cc1)c1cccc([N+](=O)[O-])c1
active: growth inhibition [1] 56% | growth inhibition [4] 101%
inactive: inhibition [2] 45% | inhibition [3] -3% | outcome [5] | outcome [6] | outcome [7] | outcome [8]

Cc1cccc2[nH]c(-c3cccc(-c4cccc(NC(=O)NCc5ccccc5)c4)c3)nc12
inactive: growth inhibition [1] 27% | inhibition [2] 12% | inhibition [3] 5% | outcome [5] | outcome [6] | outcome [7] | outcome [8]
active: growth inhibition [4] 94%

CCCCN=C(N)Nc1ccc(OCCCOc2ccc(NC(N)=NCCCC)cc2)cc1
active: growth inhibition [1] 97% | growth inhibition [4] 96%
inactive: inhibition [2] 15% | inhibition [3] 4% | outcome [5] | outcome [6] | outcome [7] | outcome [8]

CCN1CCC(N(Cc2ccc(-c3ccc(C(F)(F)F)cc3)cc2)C(=O)Cn2c(CCc3cccc(F)c3F)cc(=O)c3ccccc32)CC1
inactive: inhibition [3] 3% | outcome [5] | outcome [6] | outcome [7] | outcome [8]
active: growth inhibition [1] 94% | inhibition [2] 100% | growth inhibition [4] 94%

O=C(/C=C/c1ccc(Cl)c(Cl)c1)NCCCCCN1CCC(c2cn[nH]c2-c2ccccc2)CC1
active: growth inhibition [4] 85%
inactive: growth inhibition [1] -2% | inhibition [2] 28% | inhibition [3] -2% | outcome [5] | outcome [6] | outcome [7] | outcome [8]

COc1ccc2nc3ccccc3c(NCCN3CCN(C)CC3)c2c1
active: growth inhibition [4] 81%
inactive: growth inhibition [1] 10% | inhibition [2] 11% | inhibition [3] 1% | outcome [5] | outcome [6] | outcome [7] | outcome [8]

O=S(=O)(c1ccc2ccccc2c1)N1CCCN(Cc2ccc(OCCCN3CCCCC3)cc2)CC1
inactive: growth inhibition [1] 11% | inhibition [2] 43% | inhibition [3] -3% | outcome [5] | outcome [6] | outcome [7] | outcome [8]
active: growth inhibition [4] 98%

CN(CCCCNC(=O)c1ccc(-c2ccccc2)cc1)C1CCc2c(O)cccc2C1 (stereo not drawn)
inactive: growth inhibition [1] 21% | inhibition [2] 24% | inhibition [3] 0% | outcome [5] | outcome [6] | outcome [7] | outcome [8]
active: growth inhibition [4] 102%

CS(=O)(=O)NCCCNCc1cccc(-c2cccc(-c3nc4ccc(C(F)(F)F)cc4[nH]3)c2)c1
active: growth inhibition [1] 100% | growth inhibition [4] 99%
inactive: inhibition [2] 17% | inhibition [3] 5% | outcome [5] | outcome [6] | outcome [7] | outcome [8]

Cc1cccc2[nH]c(-c3ccc(-c4ccc(NC(=O)NCc5cccc(F)c5)cc4)s3)nc12
inactive: growth inhibition [1] 43% | inhibition [3] -6% | outcome [5] | outcome [6] | outcome [7] | outcome [8]
active: inhibition [2] 70% | growth inhibition [4] 101%

O=C(Nc1ccc(Cl)cc1)N[C@H]1CCN(Cc2ccc(OCCCN3CCCCC3)cc2)C1
inactive: growth inhibition [1] -1% | inhibition [2] 29% | inhibition [3] -2% | outcome [5] | outcome [6] | outcome [7] | outcome [8]
active: growth inhibition [4] 103%

CCN1CCN(c2cc(C)c3cc(NC(=O)c4cccc(OC)c4)ccc3n2)CC1
inactive: growth inhibition [1] 15% | inhibition [2] 5% | inhibition [3] 3% | outcome [5] | outcome [6] | outcome [7] | outcome [8]
active: growth inhibition [4] 99%

COc1cc(-c2nc(-c3ccccc3)c(-c3ccc(C(=O)c4ccc(F)cc4)cc3)[nH]2)cc(OC)c1O
inactive: inhibition [2] 0% | inhibition [3] -3% | outcome [5] | outcome [6] | outcome [7] | outcome [8]
active: growth inhibition [1] 100% | growth inhibition [4] 101%

CN(C)c1ccc(-c2nnc(Sc3ccc(C#N)c([N+](=O)[O-])c3)n2Cc2ccco2)cc1
active: growth inhibition [1] 79% | growth inhibition [4] 95%
inactive: inhibition [2] 3% | inhibition [3] 3% | outcome [5] | outcome [6] | outcome [7] | outcome [8]

COc1cccc2cc(C(=O)N[C@@H](CC(C)C)C(=O)N[C@H](/C=N/N(C)C(=O)OC(C)(C)C)Cc3ccccc3)oc12
active: growth inhibition [1] 89% | growth inhibition [4] 99%
inactive: inhibition [2] 5% | inhibition [3] -3% | outcome [5] | outcome [6] | outcome [7] | outcome [8]

FC(F)(F)c1cc(C(F)(F)F)c2cc(CNCCCNc3nc4ccccc4[nH]3)[nH]c2c1
inactive: inhibition [3] 0% | outcome [5] | outcome [6] | outcome [7] | outcome [8]
active: growth inhibition [1] 99% | inhibition [2] 99% | growth inhibition [4] 100%

CC(C)CNCc1cccc(-c2cccc(CNc3ccc4ncccc4c3)c2)c1
active: growth inhibition [4] 92%
inactive: growth inhibition [1] 28% | inhibition [2] 23% | inhibition [3] 6% | outcome [5] | outcome [6] | outcome [7] | outcome [8]

CC(C)(C)c1nn(-c2ccc(Cl)cc2)c2[nH]c(=O)c(CNCc3cccs3)cc12
active: growth inhibition [1] 77% | growth inhibition [4] 102%
inactive: inhibition [2] 5% | inhibition [3] 3% | outcome [5] | outcome [6] | outcome [7] | outcome [8]

CCCCCCN1CCC(NCc2ccc(CN(C)C)cc2)CC1
active: growth inhibition [4] 92%
inactive: growth inhibition [1] 26% | inhibition [2] 18% | inhibition [3] 1% | outcome [5] | outcome [6] | outcome [7] | outcome [8]

Cc1cc(NCCC(=O)Nc2ccccc2)nc(NCC2CCCCC2)n1
active: growth inhibition [1] 62% | growth inhibition [4] 100%
inactive: inhibition [2] 14% | inhibition [3] 3% | outcome [5] | outcome [6] | outcome [7] | outcome [8]

CON=Cc1ccn(-c2ccc(O)c3c2C[C@H]2C[C@H]4[C@H](N(C)C)C(=O)C(C(N)=O)=C(O)[C@@]4(O)C(=O)C2=C3O)c1
inactive: inhibition [2] 3% | inhibition [3] -1% | outcome [5] | outcome [6] | outcome [7] | outcome [8]
active: growth inhibition [1] 70% | growth inhibition [4] 96%

O=C(Nc1ccc(-c2ccccc2)cc1)Nc1ccc2c(c1)CCNCC2
active: growth inhibition [4] 97%
inactive: growth inhibition [1] 48% | inhibition [2] 41% | inhibition [3] -2% | outcome [5] | outcome [6] | outcome [7] | outcome [8]

CC(C)CNCc1ccc(-c2cccc(CN(C(=O)NCCc3ccccc3)C3CCN(Cc4ccccc4)CC3)c2)cc1
active: growth inhibition [1] 94% | inhibition [2] 91% | growth inhibition [4] 100%
inactive: inhibition [3] -1% | outcome [5] | outcome [6] | outcome [7] | outcome [8]

Cc1cccc2[nH]c(-c3ccc(-c4ccc(CN5CCC(CO)CC5)cc4)s3)nc12
inactive: inhibition [2] 15% | inhibition [3] -10% | outcome [5] | outcome [6] | outcome [7] | outcome [8]
active: growth inhibition [1] 82% | growth inhibition [4] 101%

COc1ccc2nccc([C@@H](O)CN3CCC(NC(=O)C(c4cc5ccccc5o4)N4CCN(c5ccc(F)cc5)CC4)CC3)c2c1 (stereo partly drawn)
active: growth inhibition [1] 98% | growth inhibition [4] 100%
inactive: inhibition [2] 15% | inhibition [3] -1% | outcome [5] | outcome [6] | outcome [7] | outcome [8]

Nc1nc(-c2ccccn2)nc(-n2nc(-c3cccc(C(F)(F)F)c3)cc2N)n1
inactive: inhibition [2] 14% | inhibition [3] -5% | outcome [5] | outcome [6] | outcome [7] | outcome [8]
active: growth inhibition [1] 74% | growth inhibition [4] 87%

FC(F)(F)c1ccc2nc(-c3ccc(-c4cccc(CNCc5ccccc5)c4)cc3)[nH]c2c1
inactive: growth inhibition [1] 43% | inhibition [2] -2% | inhibition [3] -5% | outcome [5] | outcome [6] | outcome [7] | outcome [8]
active: growth inhibition [4] 100%

CNC(=O)c1cnc(Nc2ccc(OCC(O)CN(C)C)cc2)nc1Nc1cccc(OC(C)C)c1 (stereo not drawn)
inactive: inhibition [2] 21% | inhibition [3] 1% | outcome [5] | outcome [6] | outcome [7] | outcome [8]
active: growth inhibition [1] 100% | growth inhibition [4] 103%

COc1ccccc1/C=C/C(=O)NC1CCC(CCN2CCc3ccc(-c4cc(C)no4)cc3CC2)CC1 (stereo not drawn)
inactive: growth inhibition [1] 11% | inhibition [2] 47% | inhibition [3] 0% | outcome [5] | outcome [6] | outcome [7] | outcome [8]
active: growth inhibition [4] 95%

O=S(=O)(Nc1cccc(F)c1CNCc1ccccn1)c1ccc(Cl)c(Cl)c1
inactive: growth inhibition [1] 34% | inhibition [2] 45% | inhibition [3] -5% | outcome [5] | outcome [6] | outcome [7] | outcome [8]
active: growth inhibition [4] 92%

O=C(c1ccc([N+](=O)[O-])o1)N1CCN(c2ccccc2)CC1
inactive: inhibition [2] 44% | inhibition [3] 0% | outcome [5] | outcome [6] | outcome [7] | outcome [8]
active: growth inhibition [1] 72% | growth inhibition [4] 94%
